Measurements as given in PubChem BioAssay (Tox21).
Inconclusive results are not listed. A call without a number means that no potency is given here. Where a structure was tested more than once in an assay, its records may differ in their call. The source made the active and inactive calls. The call rests on the fitted dose curve.
Potency means the concentration at half of the fitted maximal effect.

Each compound was assayed against Acetylcholinesterase (Homo sapiens) (UniProt P22303) (assay: Acetylcholinesterase (AChE) small molecule antagonists: fluorescence cell-based qHTS assay (AID 1347398; further: nearly all actives have a fitted effect of over 50% in size)). Settings: SH-SY5Y cells; Potency: AChE activity; outcome: AChE activity; series mostly up to 115 µM.
Sequence of Acetylcholinesterase (Homo sapiens) (P22303 whole entry, looked up): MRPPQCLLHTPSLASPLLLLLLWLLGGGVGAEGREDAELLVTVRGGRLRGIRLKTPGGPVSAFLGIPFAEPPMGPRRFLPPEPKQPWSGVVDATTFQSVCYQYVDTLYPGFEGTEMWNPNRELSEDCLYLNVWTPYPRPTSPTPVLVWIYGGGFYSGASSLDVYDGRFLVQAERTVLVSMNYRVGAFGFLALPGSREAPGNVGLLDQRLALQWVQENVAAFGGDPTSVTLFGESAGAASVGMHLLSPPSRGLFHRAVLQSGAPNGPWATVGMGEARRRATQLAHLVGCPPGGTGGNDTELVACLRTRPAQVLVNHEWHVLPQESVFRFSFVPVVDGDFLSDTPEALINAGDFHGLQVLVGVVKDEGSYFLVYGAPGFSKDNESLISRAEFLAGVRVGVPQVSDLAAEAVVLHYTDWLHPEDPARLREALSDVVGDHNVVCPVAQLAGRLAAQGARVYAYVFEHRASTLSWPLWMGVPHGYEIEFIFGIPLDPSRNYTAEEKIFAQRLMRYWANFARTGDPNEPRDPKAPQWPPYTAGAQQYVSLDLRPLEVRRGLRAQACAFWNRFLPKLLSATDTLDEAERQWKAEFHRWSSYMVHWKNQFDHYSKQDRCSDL
Outline: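 Fluorimetric cell-based assay: intact SH-SY5Y cells, 30 min compound preincubation at 37 C, acetylthiocholine substrate with thiol probe Thiolite Green, 40 min RT development, fluorescence 490/520 nm.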
With `O=C1c2ccccc2C(=O)C1c1ccc2cc(S(=O)(=O)O)cc(S(=O)(=O)O)c2n1` the Potency was “inactive”. With `Cn1sccc1=O` the Potency was “inactive”. With `COS(C)(=O)=O` the Potency was “inactive”. For `O=C(O)c1c(Cl)ccc(Cl)c1Cl`, the Potency was “inactive”. In the case of `COc1ccc(N)c([N+](=O)[O-])c1`, the Potency is reported as “inactive”. With `CC(C)(CO)CO` the Potency was “inactive”. With `CCCCCCCCCOCC1CO1` (stereo unspecified) the Potency was “inactive”. In the case of `CCCCOCCOCCOCCO`, the Potency is reported as “inactive”. For `CC(C)(C)C(O)/C=C/c1ccc2c(c1)OCO2` (stereo unspecified), the Potency was “inactive”. With `CCOCCO` the Potency was “inactive”. In the case of `O=C1c2ccccc2C(=O)C1c1ccccc1`, the Potency is reported as “inactive”. With `O=c1c(O)c(O)c1=O` the Potency was “inactive”. `CN1CCN(C(c2ccccc2)c2ccccc2)CC1` was tested, and the Potency was “inactive”. For `Cc1cc(O)c2c(c1)C(=O)c1cc(O)cc(O)c1C2=O`, the Potency was 15.5 µM (active) and inactive. In the case of `C=CC(C)(C)CC(=O)OC`, the Potency is reported as “inactive”. `Cn1c(=O)c2[nH]cnc2n(C)c1=O` was tested, and the Potency was “inactive”. For `CCCCCC/C=C/CCCCCCCC(=O)O`, the Potency was “inactive”. `CCc1cc2cc(OC)c(OC)cc2c(Cc2ccccc2)n1` was tested, and the Potency was “inactive”. With `OC1C(O)C(O)C(O)C(O)C1O` (stereo unspecified) the Potency was “inactive”. In the case of `CCCCCCCCCCO[C@@H]1O[C@H](CO)[C@@H](O)[C@H](O)[C@H]1O`, the Potency is reported as “inactive”. With `COC(C)(OC)OC` the Potency was “inactive”. In the case of `Cc1ccc(N=Nc2c(O)ccc3ccccc23)c(C)c1`, the Potency is reported as “inactive”. In the case of `CCCCCCC(C)(C)C(=O)O`, the Potency is reported as “inactive”. `Oc1ccc2ccccc2c1N=Nc1ccccc1` was tested, and the Potency was “inactive”. With `CCSC(=O)N(CC)CC` the Potency was “inactive”. `CC(=O)OCC(=O)[C@@]1(O)CCC2C3CCC4=CC(=O)CC[C@]4(C)C3[C@@H](O)C[C@@]21C` (stereo partly specified) was tested, and the Potency was “inactive”.
